Screens deposited in PubChem BioAssay by Paczesny and Yang Labs, IUPUI and University of Michigan.
ST2 inh: IL1RL1 inhibition. Q01638. AlphaLISA ST2-Fc/biotin-IL-33 interaction, 1 h. inhibition, % for hits at 17 µM. actives 2.3% (n = 78,000). AID 1259354; in the data active = inhibition above about 30%
Target sequence (Q01638 whole entry, looked up): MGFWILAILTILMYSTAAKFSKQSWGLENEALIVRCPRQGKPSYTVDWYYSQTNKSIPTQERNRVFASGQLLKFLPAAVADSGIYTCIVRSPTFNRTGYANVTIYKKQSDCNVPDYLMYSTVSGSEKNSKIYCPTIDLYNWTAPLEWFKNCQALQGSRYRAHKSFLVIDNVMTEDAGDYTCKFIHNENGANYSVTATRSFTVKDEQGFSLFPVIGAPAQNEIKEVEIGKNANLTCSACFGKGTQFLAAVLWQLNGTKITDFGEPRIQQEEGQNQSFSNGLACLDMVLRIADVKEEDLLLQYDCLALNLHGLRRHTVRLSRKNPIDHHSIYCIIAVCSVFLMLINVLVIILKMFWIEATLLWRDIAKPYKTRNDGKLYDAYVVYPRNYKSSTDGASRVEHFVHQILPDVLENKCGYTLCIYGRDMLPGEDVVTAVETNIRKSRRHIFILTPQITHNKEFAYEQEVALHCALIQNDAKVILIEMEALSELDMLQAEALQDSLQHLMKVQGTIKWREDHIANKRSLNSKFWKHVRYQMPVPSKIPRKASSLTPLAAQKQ
Active calls of the source: *; i = inactive; ! = not active in a repeat. Shown is part of a subset that was picked to be rich in hits.

SMILES	ST2 inh
COc1ccc(-c2csc(=Nc3ccccc3)n2CCCN(C)C)cc1	44.0%*
CCOc1cccc(CN(Cc2ccccn2)C2CC2)c1	i
CC(NC(=O)c1ccccc1C(=O)NC(C)c1ccccc1)c1ccccc1 (stereo not drawn)	i
COc1ccc(N=Cc2ccc(Oc3ccc([N+](=O)[O-])cc3[N+](=O)[O-])c(OC)c2)cc1	34.0%*
CC1(C)CC(=O)C2=C(C1)N(c1ccccc1C#N)C(N)=C(C#N)C2c1ccsc1 (stereo not drawn)	i
O=c1cc[nH]c2ccc([N+](=O)[O-])cc12	i
Cc1ccc(OCCCn2cnc3ccccc3c2=O)c(Br)c1	i
O=C(Nc1ncc(Cc2ccc(F)cc2)s1)c1ccc(Br)cc1	i
Cc1cc(NC(=O)CN2C(=O)S/C(=C\c3ccc(Cl)cc3)C2=O)no1	i
CCN1CCN(c2cc(C)c3cc(NC(=O)CCC(=O)NCC4CCCO4)ccc3n2)CC1 (stereo not drawn)	i
Cc1ccc(CCNC(=O)CN2C(=O)/C(=C/c3ccccc3F)Sc3ccccc32)cc1	i
CCOC(=O)C1CCN(C(=O)C2c3ccccc3Oc3ccccc32)CC1	i
Cc1cc(C)c(S(=O)(=O)Nc2nc(C)cc(C)n2)c(C)c1	i
COc1ccc(N(CC(=O)Nc2ccc(C)c(Cl)c2)S(C)(=O)=O)cc1	i
O=[N+]([O-])c1ccc(O)c(CN2CCCCC2)c1	i
O=S(=O)(c1ccc2oc(-c3cccnc3)nc2c1)c1ccc2oc(-c3cccnc3)nc2c1	i
COC(=O)[C@@H]1Cc2ncn(Cc3ccc(Cl)cc3)c2CN1S(=O)(=O)c1ccc(F)cc1	i
Cc1cccc(C)c1N=C1C(=O)Nc2ccc(Br)cc21	i
CC1=NN(c2ccccc2)C(=O)/C1=C/c1ccccc1OCc1ccc(C(=O)O)cc1	i
COc1cncc(-c2ccc(F)cc2Cl)c1	i
Cc1ccc(CN2CC[C@H](c3nnc(Cc4c[nH]c5ccccc45)o3)C2)cc1	i
c1ccc2c3c([nH]c2c1)CN(Cc1ccc2c(c1)OCO2)CC3	i
O=C(O)c1ccc2c(c1)C(=O)/C(=C\c1ccc([N+](=O)[O-])o1)C2=O	91.0%*
COc1ccc2cc3cc(C(=O)NC4CC4)sc3nc2c1	i
O=C1C(Nc2ccc(O)cc2)=CC(=NS(=O)(=O)c2ccc(Cl)cc2)c2ccccc21	87.0%*
SMILES	ST2 inh
NNC(=O)c1nnn(-c2nonc2N)c1-c1ccccc1	i
COc1ccc(OCCn2c(=N)n(CC(C)C)c3ccccc32)cc1	i
N#Cc1c2c(c(=O)n3c1[nH]c1ccccc13)CCCC2	i
COc1ccc(OC)c(C2SCCN2S(=O)(=O)c2ccc(Cl)c(Cl)c2)c1 (stereo not drawn)	i
CNCC1OCCc2ccccc21 (stereo not drawn)	i
COc1ccc(Br)cc1C1C(C#N)=C(N)Oc2c1c(C)nn2-c1ccccc1 (stereo not drawn)	i
Cc1ccc(NC(=O)CCN2C(=O)S/C(=C\c3ccccc3)C2=O)cc1	i
CCOc1c(O)ccc(/C=C2\C(=O)Nc3ccc(Br)cc32)c1[N+](=O)[O-]	i
Nc1ccc(Cl)c2c1C(=O)c1ccccc1C2=O	42.0%*
CCOc1ccc(N(C(C)C(=O)NCc2ccco2)S(C)(=O)=O)cc1 (stereo not drawn)	i
COC(=O)c1c(C)oc2ccc(N(C(C)=O)S(=O)(=O)c3ccc(C(C)(C)C)cc3)cc12	i
COc1ccc(-c2csc(=Nc3ccccc3)n2CCO)cc1F	48.0%*
Cc1ccc(NC(=O)CSc2nc3c(c(=O)n2-c2ccccc2)SCC3)cc1Cl	i
O=C(O)c1ccccc1C1CCN(C(=O)c2ccc(-n3cnnc3)cc2)C1 (stereo not drawn)	i
Cc1cc(C)c2ccc(NN)nc2c1O	34.0%*
CN(C)CCN(C)Cc1ccc([N+](=O)[O-])cc1	i
CCc1ccccc1NC(=O)CN1C(=O)CC(c2ccccc2)=Nc2ccccc21	i
Cc1ccc(CN(CCN(C)C)C(=O)c2cnc3ccccn23)s1	i
O=c1[nH]cc(COCC(F)(F)C(F)F)c(=O)[nH]1	i
O=C(c1cn(C(c2ccccc2)c2ccccc2)nn1)N1CCCC1c1ccc(F)cc1 (stereo not drawn)	i
Cc1ccnc(Nc2nc(-c3ccccn3)cs2)c1	i
CC(C)(C)c1ccc(S(=O)(=O)Nc2ccccn2)cc1	i
CC(=O)NCC1=CCCN(Cc2csc(-c3ccccc3)n2)C1	i
Cc1ccc(-c2nc3ccccn3c2Nc2ccc3c(c2)OCCO3)o1	35.0%*
